Screens: PubChem BioAssay, National Center for Advancing Translational Sciences (NCATS)
Only some compounds are listed: those with a hit (about 19% of all), similar ones and a draw of the others.
HT1080-NT tox: qHTS for induction of synthetic lethality in tumor cells producing 2HG: qHTS for the HT-1080-NT fibrosarcoma cell line; HT-1080-NT fibrosarcoma viability, CellTiter-Glo ATP luminescence, 48 h; 360,000 tested, 1.6% active; AID 686970, 2013; Potency, µM (series often up to 46.1 µM), most hits filed as cytotoxic;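 further: NT is the 2HG producing partner of a matched IDH1 knockdown line; nearly all actives have a fitted effect of over 55% in size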
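Viability of the 2HG-overproducing fibrosarcoma line after 48 hours of compound exposure at 37 degrees C was determined by luminescence with CellTiter-Glo, and concentration-effect curves were then fitted and categorized.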
ELG1 repair inh: qHTS screen for small molecules that inhibit ELG1-dependent DNA repair in human embryonic kidney (HEK293T) cells expressing luciferase-tagged ELG1 | HEK293T ELG1-luciferase reporter, luminescence, 16 h; DNA damage induced by 5-fluorouridine | Potency, µM (top dose mostly 46.1 µM), hits mostly inhibitors | 330,000 tested, 2.3% active; further: nearly all actives have a fitted effect of over 55% in size
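Step one: seed 2,000 cells per well. Step two: pin-transfer compound or DMSO alongside 5-fluorouridine. Step three: incubate 16 hr, 37 °C, 5% CO2. Step four: add ONE-Glo, wait 30 min, read luminescence.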
TDP1 cell CPT: qHTS for Inhibitors of human tyrosyl-DNA phosphodiesterase 1 (TDP1): qHTS in cells in presence of CPT; Potency, µM (highest dose often 46.2 µM), hits mostly inhibitors; AID 686979, 2013; 420,000 tested, 12% active; chicken DT40 Tdp1-/-;hTDP1 cells + 20 nM CPT, ATP luminescence, 48 h; further: nearly all actives have a fitted effect of over 55% in size
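Chicken DT40 Tdp1-/- cells complemented with human TDP1, 400 cells/well, exposed to compounds plus 20 nM camptothecin for at least 48 h at 37 C; viability read as ATP content by CellTiter-Glo luminescence.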
IL1B secr inh: qHTS for Inhibitors of Inflammasome Signaling: IL-1-beta AlphaLISA Primary Screen | activity change, % at 57.5 µM | THP-1 LPS/ATP IL-1B secretion, AlphaLISA, 16 h; stronger effect = lower value | 360,000 tested, 4.7% active; in the data active means activity change below about -50%; inconclusive means mostly about -30% to -49%
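Secreted IL-1B measured by AlphaLISA bead assay after 16 h compound exposure of THP-1 cells; compounds (final up to 57.5 uM) added 1 h before LPS (250 ng/mL) and ATP (1.25 mM) stimulation; lower signal means less secretion.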
DT40 TDP1 no CPT: qHTS for Inhibitors of human tyrosyl-DNA phosphodiesterase 1 (TDP1): qHTS in cells in absence of CPT; DT40 Tdp1-/- hTDP1 cells, no CPT, ATP luminescence, 48 h; Potency, µM (top dose mostly 46.2 µM), actives largely listed as inhibitors; 420,000 tested, 15% active; further: nearly all actives have a fitted effect of over 55% in size
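Stably hTDP1-transfected Tdp1-null chicken DT40 cells were treated with library compounds minus camptothecin and grown for at least 48 hr at 37 °C, after which cellular ATP was quantified by luminescence.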
HT1080 IDH1KD tx: qHTS for induction of synthetic lethality in tumor cells producing 2HG: qHTS for the HT-1080-IDH1KD cell line; HT-1080 IDH1 knockdown viability, ATP luminescence, 48 h; Potency, µM (series often up to 46.1 µM), usual class: cytotoxic; 360,000 tested, 2% active
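% activity derives from luminescence (CellTiter-Glo), normalised to DMSO and no-cell wells. HT-1080-IDH1KD cells, 750/well, had 48 h compound exposure at 37 °C.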
ELG1 FLuc counter: qHTS screen for small molecules that inhibit ELG1-dependent DNA repair: Hit Confirmation in Cell-Based Luciferin Assay. shares compounds with ELG1 repair inh. cell-free firefly luciferase luminescence counter-screen, ViewLux. Potency, µM (top dose mostly 46.1 µM), most hits filed as inhibitors. 350 tested, 3% active. AID 624247, 2012
ELG1 Luc conf: HTS assay for small molecules that inhibit ELG1-dependent DNA repair in human embryonic kidney (HEK293T) cells expressing luciferase-tagged ELG1: Hit Confirmation; shares compounds with ELG1 repair inh; AID 624248, 2012; Potency, µM (doses to about 46.1 µM), hits mostly inhibitors; 670 tested, 68% active; HEK293T ELG1-luciferase levels, luminescence; cells co-treated with 5-fluorouridine; further: nearly all actives have a fitted effect of over 55% in size
ELG1 MMS Luc: inhibits ELG1-dependent repair under MMS stimulation in HEK293T cells. shares compounds with ELG1 repair inh. HEK293T luciferase-tagged ELG1 level, MMS stimulated. Potency, µM (highest dose often 46.1 µM), actives largely listed as inhibitors. 670 tested, 53% active. AID 624249; further: nearly all actives have a fitted effect of over 60% in size
ELG1 5FU viab: qHTS screen for small molecules that inhibit ELG1-dependent DNA repair: Hit Confirmation with 5FU Viability. cell viability with 5-FU, ELG1-dependent repair. shares compounds with ELG1 repair inh. Potency, µM (highest dose often 46.1 µM), hits mostly cytotoxic. 670 tested, under 10 active;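 further: ELG1-luc HEK293T cells cotreated with 5-fluorouridine at 10 µM final; viability measured 16 h after compound addition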
ELG1 MMS viab: qHTS screen for small molecules that inhibit ELG1-dependent DNA repair: Hit Confirmation with MMS Viability. AID 624251, 2012. 670 tested, 33% active. shares compounds with ELG1 repair inh. Cell viability with MMS, ELG1-dependent DNA repair. Potency, µM (series often up to 46.1 µM), usual class: cytotoxic;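 further: ELG1-luc HEK293T cells co-treated with 10 µM MMS; viability read 16 h after compound addition; nearly all actives have a fitted effect of over 60% in size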
Cell viab unstim: qHTS screen for small molecules that inhibit ELG1-dependent DNA repair: Hit Confirmation with Unstimulated Viability Assay. shares compounds with ELG1 repair inh. cell viability counter-screen, unstimulated, luminescence. Potency, µM (doses to about 45.9 µM), usual class: cytotoxic. 900 tested, 8% active;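 further: compound exposure lasted 16 hours before reading; nearly all actives have a fitted effect of over 55% in size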
FLuc enzyme: qHTS screen for small molecules that inhibit ELG1-dependent DNA repair: Hit Confirmation in Biochemical Luciferin Assay | shares compounds with ELG1 repair inh | AID 624253, 2012 | 350 tested, 10% active | Potency, µM (series often up to 57.5 µM), most hits filed as inhibitors | purified firefly luciferase, luminescence counter-screen
Each line names hits and unclear results; the compound was inactive in the other large screens (follow-up assays come after a bar, where shown). Unless noted, the call rests on the fitted dose curve; in most records, active means well fitted curve in the direction sought with a large enough effect; inconclusive means small, poorly fitted or top-dose-only effect, or another doubt; inactive means no such curve, though single readings can be large; an effect the other way counts as inactive or inconclusive.

COc1cccc(CNC(=O)C2CCCN(c3nn4c(=O)cc(C)nc4s3)C2)c1 (stereo not drawn)	ELG1 repair inh inconclusive | ELG1 FLuc counter inactive | Cell viab unstim inactive | FLuc enzyme inactive
CCCCSc1nc2ccc(Nc3nc(N4CCOCC4)nc(N4CCOCC4)n3)cc2s1	HT1080-NT tox inconclusive, ELG1 repair inh 16µM, TDP1 cell CPT inconclusive, IL1B secr inh inconclusive, DT40 TDP1 no CPT 21µM, HT1080 IDH1KD tx inconclusive | ELG1 FLuc counter inactive | ELG1 Luc conf 13µM | ELG1 MMS Luc inconclusive | ELG1 5FU viab inconclusive | ELG1 MMS viab inactive | Cell viab unstim inactive | FLuc enzyme inactive
Cc1cccc(Cn2cc(SCC(=O)Nc3nccs3)c3ccccc32)c1	ELG1 repair inh inconclusive | ELG1 FLuc counter inactive | Cell viab unstim inactive | FLuc enzyme 2.9µM
Fc1ccc2cc(CCO[C@H]3CCCCO3)ncc2c1	ELG1 repair inh inconclusive | Cell viab unstim inconclusive
COc1ccc(CCC(=O)Nc2cc(S(=O)(=O)N3CCCCC3)ccc2N(C)C)cc1	ELG1 repair inh inconclusive, TDP1 cell CPT inconclusive, DT40 TDP1 no CPT inconclusive
Cc1cc(Cn2nc(C(=O)NCc3cccc(C(F)(F)F)c3)cc2-c2ccccc2)on1	TDP1 cell CPT inconclusive, DT40 TDP1 no CPT inconclusive
Cn1c(SCC(=O)Nc2cccnc2Cl)nnc1-c1ccco1	none
COc1ccc(-c2nnc3ccc(SCC(=O)Nc4nc5ccc(C)cc5s4)nn23)cc1OC	ELG1 repair inh inconclusive, TDP1 cell CPT inconclusive, DT40 TDP1 no CPT inconclusive | ELG1 FLuc counter inactive | ELG1 Luc conf 0.32µM | ELG1 MMS Luc inactive | ELG1 5FU viab inconclusive | ELG1 MMS viab inactive | Cell viab unstim 28µM | FLuc enzyme inactive
CN(C)c1ncc2nc(-c3cccs3)c(=O)n(CCC#N)c2n1	none (no result: HT1080-NT tox, ELG1 repair inh, IL1B secr inh, HT1080 IDH1KD tx)
c1ccc(SCc2cn(C[C@H]3CC[C@@H]([C@@H]4CC[C@H](Cn5cc(CSc6ccccc6)nn5)O4)O3)nn2)cc1	ELG1 repair inh 2.1µM, TDP1 cell CPT inconclusive, DT40 TDP1 no CPT 16µM | ELG1 Luc conf 28µM | ELG1 MMS Luc 28µM | ELG1 5FU viab inconclusive | ELG1 MMS viab inactive | Cell viab unstim inactive
CCN(C[C@H]1N[C@@](C)(C(=O)OC)[C@H]2C(=O)N(C)C(=O)[C@@H]12)S(=O)(=O)c1ccc(OC(F)(F)F)cc1	none
COc1ccc(CN2CCN(C(=O)CCC(=O)Nc3nnc(C(F)(F)F)s3)CC2)cc1F	none
O=C1c2ccccc2N2C(=O)c3ccccc3[C@H]2N1c1ccccc1	ELG1 repair inh inconclusive, TDP1 cell CPT 16µM, DT40 TDP1 no CPT 18µM | ELG1 FLuc counter inactive | ELG1 Luc conf 20µM | ELG1 MMS Luc inconclusive | ELG1 5FU viab inactive | ELG1 MMS viab inactive | Cell viab unstim inactive | FLuc enzyme inactive
CCN1C(=O)[C@@H]2[C@@H](c3ccc(-c4ccc(Cl)c(Cl)c4)cc3)N3CCC[C@@]3(C(=O)OC)[C@@H]2C1=O	ELG1 repair inh 2.3µM, TDP1 cell CPT 8.2µM, IL1B secr inh inconclusive, DT40 TDP1 no CPT 7.3µM | ELG1 Luc conf 6.3µM | ELG1 MMS Luc 8.9µM | ELG1 5FU viab inconclusive | ELG1 MMS viab 10µM | Cell viab unstim inconclusive
CC(=O)N1C(C)(C)CC(=NOS(=O)(=O)c2ccccc2)CC1(C)C	ELG1 repair inh inconclusive
C1CCc2c(nc3nnnn3c2N2CCOCC2)C1	none
O=C(N/N=C/c1sc(N2CCOCC2)nc1-c1ccccc1)c1cccc(S(=O)(=O)N2CCOCC2)c1	HT1080-NT tox 3.7µM, ELG1 repair inh 4.6µM, TDP1 cell CPT 4.6µM, DT40 TDP1 no CPT 4.6µM, HT1080 IDH1KD tx inconclusive | ELG1 Luc conf 4µM | ELG1 MMS Luc 6.3µM | ELG1 5FU viab inactive | ELG1 MMS viab inconclusive | Cell viab unstim inconclusive
O=C(NCc1ccc2c(c1)OCO2)C1CCCCC1	none
CN(C)S(=O)(=O)c1ccc(NC(=O)c2cc(-c3cccs3)nc3ccccc23)cc1	ELG1 repair inh 3.7µM, TDP1 cell CPT inconclusive, DT40 TDP1 no CPT 15µM | ELG1 Luc conf inconclusive | ELG1 MMS Luc inconclusive | ELG1 5FU viab inactive | ELG1 MMS viab inactive | Cell viab unstim inconclusive
CN1CCN(S(=O)(=O)c2ccc(NC(=O)c3ccccc3Cl)cc2)CC1	none
COc1ccccc1C(=O)N/C(=C/c1ccc2c(c1)OCO2)C(=O)Nc1ccc(C(=O)O)cc1	none
CN(C)C(CNC(=O)c1ccc(S(=O)(=O)Nc2ccccc2F)cc1)c1ccco1 (stereo not drawn)	DT40 TDP1 no CPT inconclusive
